# Assay outcomes from PubChem BioAssay.
# Sampled rows, rich in hits. Any-hit rate of the full collection: about 19%.
# S-ASM inh = blocks human secretory acid sphingomyelinase; 0.006% of 340,000 active; P17405; AID 504937; Potency, µM (doses to about 57.5 µM), inactives show top-dose activity change, negative = inhibition, actives largely listed as inhibitors; placental ASM, HMU-PC fluorogenic substrate, 60 min; also: potency is read from the fitted curve at half-maximal effect
# Target sequence (P17405 47-631 limits assumed): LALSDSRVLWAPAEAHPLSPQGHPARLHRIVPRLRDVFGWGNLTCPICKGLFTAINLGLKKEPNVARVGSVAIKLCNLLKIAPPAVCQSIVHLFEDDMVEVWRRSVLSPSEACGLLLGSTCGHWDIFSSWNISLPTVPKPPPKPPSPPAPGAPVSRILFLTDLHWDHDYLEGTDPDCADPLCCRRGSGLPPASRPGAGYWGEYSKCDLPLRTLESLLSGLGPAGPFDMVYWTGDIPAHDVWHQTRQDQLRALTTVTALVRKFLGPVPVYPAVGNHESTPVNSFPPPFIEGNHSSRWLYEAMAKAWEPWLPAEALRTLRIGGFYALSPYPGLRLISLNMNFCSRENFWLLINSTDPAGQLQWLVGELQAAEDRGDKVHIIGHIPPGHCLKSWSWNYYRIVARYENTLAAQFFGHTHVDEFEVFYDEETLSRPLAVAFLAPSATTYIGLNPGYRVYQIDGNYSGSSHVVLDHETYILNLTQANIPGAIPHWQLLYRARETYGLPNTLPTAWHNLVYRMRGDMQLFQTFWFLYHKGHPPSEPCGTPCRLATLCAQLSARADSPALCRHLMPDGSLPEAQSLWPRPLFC
#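 Fluorescence read-out (Ex 386 nm, Em 447 nm) after stopping the reaction at pH 10. Enzyme: ASM from human placenta; substrate HMU-PC0, 9 uM final; 60 min, 37 °C. Compound preincubation 10 min, ambient temperature.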
# TDP1 cell CPT = growth inhibition of DT40 Tdp1-/-;hTDP1 cells with camptothecin (screen for TDP1 inhibitors); chicken DT40 Tdp1-/-;hTDP1 cells + 20 nM CPT, ATP luminescence, 48 h; Potency, µM (highest dose often 46.2 µM), for inactives: at the highest dose activity change, negative = growth inhibition, actives largely listed as inhibitors; 12% of 420,000 active; AID 686979; also: potency is read from the fitted curve at half-maximal effect; % is scaled to controls: 0 for no effect and ±100 for the full control effect; nearly all actives have a fitted effect of over 55% in size
#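 Cell growth measured by CellTiter-Glo luminescence after a minimum 48 h, 37 C compound exposure with 20 nM CPT in Tdp1-knockout DT40 cells stably expressing hTDP1, seeded 400/well; qHTS titration format.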
# TGFb inhibitor = inhibitors of TGF-b signaling; HepG2 CAGA-GFP TGF-b/SMAD3 reporter, GFP fluorescence, 18 h; TGF-beta stimulated, 500 pg/mL final; Potency, µM (series often up to 46.1 µM), for inactives: at the highest dose activity, negative = inhibition, usual class: inhibitors; 1.2% of 410,000 active; AID 588855; also: potency is read from the fitted curve at half-maximal effect; % is scaled to controls: 0 for no effect and ±100 for the full control effect; nearly all actives have a fitted effect of over 65% in size
#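 Using HEPG2 CAGA-GFP reporter cells at 1000 cells/well, we pinned test compounds, stimulated with recombinant TGF-beta (500 pg/mL final) and measured total well GFP after 18 h.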
# IL1B secr inh = inflammasome signaling inhibition, IL-1 beta readout. THP-1 LPS/ATP IL-1B secretion, AlphaLISA, 16 h; hits give low values. activity change, % at 57.5 µM. 4.7% of 360,000 active; in the data active = activity change below about -50%; inconclusive = mostly about -30% to -49%; also: % is scaled to controls: 0 for no effect and ±100 for the full control effect
#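 THP-1 cells pretreated 1 hr with compounds (up to 57.5 uM final), then stimulated with LPS (250 ng/mL final) plus ATP (1.25 mM final); secreted IL-1B measured by AlphaLISA after 16 hr, decreased signal indicating inhibition.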
# TDP1 cell noCPT = qHTS for Inhibitors of human tyrosyl-DNA phosphodiesterase 1 (TDP1): qHTS in cells in absence of CPT; DT40 Tdp1-/- hTDP1 cells, no CPT, ATP luminescence, 48 h; Potency, µM (highest dose often 46.2 µM), for the others: top-dose activity change, negative = growth inhibition, most hits filed as inhibitors; 15% of 420,000 active; AID 686978, 2013; also: potency is read from the fitted curve at half-maximal effect; % is scaled to controls: 0 for no effect and ±100 for the full control effect; nearly all actives have a fitted effect of over 55% in size
#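 Growth kinetics read by CellTiter-Glo luminescence after ≥48 hr at 37 °C. Cells: DT40 Tdp1-/- stably carrying human TDP1, 400 per well, compound exposure in the absence of CPT (DMSO vehicle).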
# HepG2 tox = HepG2 cytotoxicity, counter-screen for TGF-b inhibitors. HepG2 CAGA-GFP viability, ATP luminescence, 18 h. Potency, µM (series often up to 46.1 µM), for the others: at the top dose activity change, negative = cytotoxicity, actives largely listed as cytotoxic. 0.76% of 410,000 active. AID 588856; also: potency is read from the fitted curve at half-maximal effect
#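 HepG2 CAGA-GFP cells (1000/well, DMEM with 1% FBS) received compound, then TGF-beta at 500 pg/mL final, and were incubated 18 hours at 37 degrees C. Viability was read by CellTiter-Glo luminescence. Media-only wells were set as complete cell-killing and DMSO as no toxicity.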
# * = called active by the depositor; ? = inconclusive; · = no result shown; [ ] = remark or other dose. Unless noted, calls follow the shape of the dose curve; as a rule, active = well fitted curve in the direction sought with a large enough effect; inconclusive = small, poorly fitted or top-dose-only effect, or another doubt; inactive = no such curve, though single readings can be large; an effect the other way counts as inactive or inconclusive.
SMILES,S-ASM inh,TDP1 cell CPT,TGFb inhibitor,IL1B secr inh,TDP1 cell noCPT,HepG2 tox
CSc1cccc(NC(=O)c2cccc(N3CCCS3(=O)=O)c2)c1,·,?,?,·,18µM*,-16%
COc1ccccc1N1CCN(c2nc(CNC(=O)c3ccc4c(c3)OCO4)nc3ccccc23)CC1,·,18µM*,·,·,13µM*,·
CCOC(=O)Cn1cnc2onc(-c3ccc(F)cc3)c2c1=O,·,-2%,-5%,·,0%,-6%
O=C(NCC(=O)N1CCOCC1)c1ccccc1,1%,2%,13%,2,-7%,9%
Oc1ccc(CNc2ccccc2)c2cccnc12,0%,3.7µM*,?,9,2.6µM*,-52%
COc1ccccc1NC(=O)c1c(NC(=O)CCC(=O)O)sc2c1CCCCC2,8%,-18%,-1%,-9,-16%,-9%
CCOCCCn1c(SCC(=O)NC2CCCCC2)nc2ccccc2c1=O,·,?,5%,3,?,1%
CCOC(=O)c1ccc(-n2c(CCC(=O)O)ccc2-c2ccc(F)cc2)cc1,0%,-14%,-16%,-23,?,-20%
CCOc1ccc(NS(=O)(=O)c2ccc(C(=O)NCCCN3CCCC3=O)cc2)cc1,3%,?,-17%,2,18µM*,-23%
N/C(=N\c1nc2ccccc2o1)NC(=O)c1ccccc1F,3%,-1%,0%,6,?,-5%
CCOc1ccc(C(=O)N[C@H](C(=O)NNC(=O)c2cccs2)C(C)C)cc1,-2%,-9%,-31%,21,-27%,-14%
c1ccc2c(c1)nc1n2CCS1,-2%,-2%,-7%,9,4%,-7%
Cc1ccccc1OCCn1c(CCNC(=O)C(C)C)nc2ccccc21,3%,-19%,-42%,11,?,-6%
CCC(C)NC(=O)c1ccc2nc(-c3ccco3)c(-c3ccco3)nc2c1 (configuration not stated),·,16µM*,-15%,·,13µM*,-19%
COc1ccc(-c2cn3cccnc3n2)cc1NC(=O)Nc1cc(C)ccc1C,·,?,-14%,·,?,-21%
CCc1cccc(C)c1NC(=O)C1CC=CCC1C(=O)O (configuration not stated),0%,?,-1%,0,21µM*,-14%
CCCn1c(SCC(=O)Nc2cccc(C)n2)nc2c1c(=O)n(C)c(=O)n2C,-2%,18µM*,?,22,?,2%
O=C(NC1CCCC1)C(c1ccccn1)N(Cc1ccccc1F)C(=O)c1csnn1 (configuration not stated),-1%,-11%,-12%,0,2%,-2%
O=C(c1cc(-c2cccs2)nn1-c1ccccc1)N1CCN(S(=O)(=O)c2ccccc2)CC1,-1%,?,-11%,-14,18µM*,7%
Cc1onc(-c2ccccc2Cl)c1C(=O)NCC1CCCO1 (configuration not stated),7%,-17%,7%,0,-2%,4%
COc1cc(/C=C/C(=O)OCC(=O)Nc2ccc3c(c2)OCCO3)ccc1O,13%,?,9%,24,16µM*,16%
COc1cccc(C(O)c2cnc(C(C)C)n2C)c1 (configuration not stated),-4%,13%,0%,-1,-11%,-64%
Cc1ccc(C(=O)OCC(=O)NC2CCCCC2)cc1S(=O)(=O)N1CCCCC1,4%,-3%,4%,15,1%,4%
